# Screening data: PubChem, National Center for Advancing Translational Sciences (NCATS)
# Rows were chosen to be rich in hits. Some 2% of all compounds tested hit in one or more screens of this group.
# FUS suppressor = FUS proteinopathy suppression in yeast. AID 1347120. actives 0.24% (n = 390,000). S. cerevisiae FUS-expressing, growth rescue, OD600, 24 h. Potency, µM (highest dose often 76.6 µM), hits mostly activators; further: nearly all actives have a fitted effect of over 55% in size
#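 FUS-expressing yeast, raffinose-pregrown, induced in 2% galactose minimal medium at OD 0.005; compounds in a dilution series, 24hr at 30C. Growth restoration read as absorbance at 600 nm. CP55940 positive control, DMSO negative.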
# aSyn yeast inh = inhibitors of alpha-synuclein toxicity in yeast; Yeast expressing alpha-synuclein, growth rescue, BacTiter-Glo, 24 h; actives 0.14% (n = 370,000); Potency, µM (highest dose often 46.1 µM), hits mostly activators; AID 652106; further: nearly all actives have a fitted effect of over 65% in size
#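 Rescue of yeast growth: cells expressing toxic alpha-synuclein, induced in galactose at OD600 0.02, incubated with compound 24 h at 30 C. ATP luminescence quantified growth; inhibitors of toxicity appear as activators.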
# TDP43 rescue = TDP-43 toxicity inhibition in yeast; actives 1.8% (n = 410,000); TDP-43 expressing yeast growth rescue, BacTiter-Glo, 24 h; Potency, µM (top dose mostly 46.1 µM), usual class: activators; further: nearly all actives have a fitted effect of over 50% in size
#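 Cell-based yeast growth screen: TDP-43 expression induced in galactose, inoculum OD600=0.02 after raffinose pregrowth to mid-log. Read-out BacTiter-Glo luminescence at 24 hr, 30 deg C; inhibition of toxicity seen as signal increase.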
# MBNL1-CUG inh = inhibitors of human MBNL1 binding to CUG repeat RNA | Q9NR56 | TR-FRET MBNL1-His/biotin-(CUG)12 binding, 665/545 ratio | Potency, µM (titrated, usually from 57.5 µM), most hits filed as inhibitors | actives 0.036% (n = 280,000); active means well fitted inhibition curve with a large enough effect in the signal ratio, with a control signal flat, not every such curve was filed as active; inconclusive means small, poorly fitted or top-dose-only effect, or effect the other way, or a change in a side signal; inactive means no such curve, though single readings can be large or run the other way; the % refers to the signal ratio
# Target sequence (Q9NR56 whole entry, looked up): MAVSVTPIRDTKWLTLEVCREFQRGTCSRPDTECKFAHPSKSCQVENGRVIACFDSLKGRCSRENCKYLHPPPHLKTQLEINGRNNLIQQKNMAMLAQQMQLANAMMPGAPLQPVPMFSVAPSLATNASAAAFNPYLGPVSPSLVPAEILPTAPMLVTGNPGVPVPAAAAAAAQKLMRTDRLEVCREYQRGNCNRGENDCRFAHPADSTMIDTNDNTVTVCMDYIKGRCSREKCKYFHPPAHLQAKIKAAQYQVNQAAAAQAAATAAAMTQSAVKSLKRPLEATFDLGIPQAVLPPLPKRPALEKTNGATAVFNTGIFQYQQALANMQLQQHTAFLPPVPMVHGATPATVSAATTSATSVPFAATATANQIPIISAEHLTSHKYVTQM
#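 Compound titration spanned 92 nM–58 uM against the MBNL1-His/biotin-(CUG)12 complex. After 60 min at room temperature with 5 nM streptavidin-XL665 and 0.055 ng/ul terbium anti-His, ratiometric 665/545 nm emission (Ex 340 nm) normalized to controls.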
# Abeta rescue = restores growth of yeast expressing A-beta42 peptide. yeast expressing A-beta42, growth rescue, OD600, 48 h; response scale: 0% DMSO, 100% iron-clioquinol control. Potency, µM (series often up to 46.1 µM), most hits filed as activators. actives 0.063% (n = 410,000). AID 1347071; further: nearly all actives have a fitted effect of over 55% in size
#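 Yeast A-beta toxicity model in growth medium with pinned compounds, 48 h at 30 C; growth read as absorbance at 600 nm. Normalized to FeCl3/clioquinol equimolar mix (positive) and DMSO (negative).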
# GRP78 ERSR act = inducers of ER stress response in human glioma cells | U87-MG GRP78 promoter luciferase reporter, 16 h | Potency, µM, most hits filed as activators | actives 0.02% (n = 420,000); further: series mostly up to about 76 µM; nearly all actives have a fitted effect of over 35% in size
#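 ERSR induction read as luciferase luminescence (Bright-Glo, 10 min at room temperature) in stably transfected human U87-MG glioma cells exposed to compounds for 16 h, using GRP78 as sensor.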
# Numbers stand for hits; . = inactive; ? = inconclusive; / = no result shown; ! = not active in a repeat; [ ] = dose if it differs, or a comment. Unless noted, the call rests on the fitted dose curve; in most records, active means well fitted curve in the direction sought with a large enough effect; inconclusive means small, poorly fitted or top-dose-only effect, or another doubt; inactive means no such curve, though single readings can be large; an effect the other way counts as inactive or inconclusive.
SMILES,FUS suppressor,aSyn yeast inh,TDP43 rescue,MBNL1-CUG inh,Abeta rescue,GRP78 ERSR act
COc1cccc(CN2CCC3(CCC(CNC(=O)c4cc(C)nn4C)O3)CC2)c1OC (configuration not stated),/,/,/,/,/,.
O=C(CSc1c2c(nc3cc(Cl)ccc13)CCCC2)N1CCN(c2ccccc2)CC1,?,/,20µM,/,.,.
OCCCN1CCC2(CCC(c3ccccc3)CC2)C1 (configuration not stated),.,/,/,/,/,/
CCOC(=O)Cc1csc(NC(=O)COc2ccc(OC)cc2)n1,.,.,13µM,.,.,.
CCOc1cc(CNc2ccc(O)cc2)ccc1OCc1ccc(Cl)cc1,.,/,35µM,/,.,?
COc1ccc2ccccc2c1CN1CCC2(CCC(CNC(=O)c3ccccc3)O2)CC1 (configuration not stated),/,/,/,/,/,.
COC(=O)C[C@@H]1CC[C@H]2[C@@H](COc3ccc(NS(=O)(=O)c4ccccc4F)cc3C(=O)N2C)O1,.,/,/,/,/,/
COc1ccc2c(c1)OC(C)(C)C(c1ccccc1)C2c1ccc(OCCN2CCCC2)cc1 (configuration not stated),/,/,/,/,/,.
O=C(NC(=S)NCc1ccc(F)cc1)c1ccccc1,/,.,22µM,.[11.5 µM],.,.
Cc1nn(C)c(C)c1/C=C/C(=O)c1ccc(Cl)cc1Cl,.,.,25.1µM,.,.,.
CCn1c(-c2ccccc2)c(C(=O)CCl)c2ccccc21,.,11.2µM,.,.,.,.
Cc1ccc(Nc2ncnc3c2cnn3-c2ccccc2)c(C)c1,.,.,35.5µM,/,.,.
c1coc(-c2nnc3n2N=C(c2ccc4ccccc4c2)CS3)c1,.,/,/,/,/,/
CC(=O)c1ccc[n+](CC(=O)c2ccc(F)cc2)c1,/,/,/,/,/,.
COc1ccc(CNCc2cccc(OC)c2OC)cc1Br,.,.,.,.,.,.
Cc1cccc(OCc2nc(-c3ccccn3)n[nH]2)c1,.,?,?,.,?,.
CN1C(=O)c2ccccc2Sc2ccc(NC(=O)c3ccccc3F)cc21,.,/,17.8µM,/,.,.
CC(C)(C)c1nnc(N/N=C/c2ccccc2)n(N)c1=O,/,.,.,.,.,.
O=C(NC1CCCCN(Cc2ccc(OC(F)(F)F)cc2)C1=O)c1ccc(F)c(F)c1 (configuration not stated),.,/,/,/,/,/
COC(=O)C(C)Oc1cc(OC(C)C(=O)OC)c2c(C)c(Cl)c(=O)oc2c1 (configuration not stated),.,.,/,.,.,40µM
Cc1ccc(-c2onc(C)c2C)cc1S(=O)(=O)NCc1cccs1,.,/,16µM,/,.,.
COc1ccc(NC(=O)CSc2c3c(nc4ccc(Cl)cc24)CCCC3)cc1Cl,.,/,11µM,/,.,.
Cc1cc(C)c(NC(=O)c2cc3c(=O)n4ccccc4nc3n2C)c(C)c1,.,/,35.5µM,/,.,.
C[C@@]12C(=O)N(c3cccc(Cl)c3)C(=O)N1[C@H](c1ccc(Cl)cc1)[C@@H]1C(=O)N(C3CCCCC3)C(=O)[C@@H]12,?,.,.,/,.,.
Cn1nc(-c2ccc(Cl)cc2)c2cc(C(=O)NCC3CCCO3)sc21 (configuration not stated),.,?,22µM,.,.,.
SMILES,FUS suppressor,aSyn yeast inh,TDP43 rescue,MBNL1-CUG inh,Abeta rescue,GRP78 ERSR act
O=S(=O)(NC1c2cccc3cccc(c23)C1Sc1ncccn1)c1ccccc1 (configuration not stated),.,.,22.4µM,.,.,.
CCc1cccc(CC)c1NC(=O)c1cccc(NC(=O)c2ccccc2)c1,.,.,.,.,.,.
CO[C@H]1[C@H](NC(=O)c2ccsc2)c2ccccc2C12CCN(Cc1cccn1-c1ccccn1)CC2,/,/,/,/,/,.
Cn1nc(C(=O)NCCN2Cc3ccccc3OC(c3ccsc3)C2)c2ccccc2c1=O (configuration not stated),/,/,/,/,/,.
CCCCCCCC/C=C\CCCCCCCC(=O)NCc1ccc(O)c(OC)c1,/,.,/,/,/,.
CCCCCN1CCCCC(NC(=O)c2cccc(C(F)(F)F)c2)C1=O (configuration not stated),.,/,/,/,/,/
COc1ccc(Br)cc1CNC(=O)CCC(=O)N1CCSc2ccccc21,?,.,22µM!,.,.,.
Cc1cc(C)c2c(CC(=O)NN(C)C)coc2c1,.,.,.,.,.,.
O=[N+]([O-])c1ccc(F)cc1OCc1nc(-c2cccs2)no1,.,.,.,?,.,.
COc1cccc(-c2sc3ccc(OC)cc3c2-c2ccc(OCCN(C)C)cc2)c1,32µM,.,.,/,.,.
CCCCNC(=S)N(C)/N=C/c1ccc(F)cc1,/,.,11µM,.,.,.
Cc1cccc(OCCCSc2nc3ccccc3[nH]2)c1,.,.,20µM,.,.,.
O=[N+]([O-])c1ccccc1OCc1nc(-c2cccs2)no1,.,.,12.6µM,?,.,.
CC(C)(C)NC(=O)C(c1ccccc1)n1c(=O)c(-c2cc3ccccc3[nH]2)nc2ccccc21 (configuration not stated),?,?,?,/,.,/
COc1ccc([C@@H]2[C@@H]3C(=O)N(C(C)(C)C)C(=O)[C@@H]3[C@]3(Cc4ccc(Cl)cc4)C(=O)N(c4cccc(Br)c4)C(=O)N23)cc1,.,.,.,.,.,.
Cc1ccc(C2=NC(C)(C)N=C2SCC(=O)Nc2ccc(Cl)cc2)cc1,.,.,35µM,.,.,.
CCN1CCN(CC(=O)n2c3c(c4ccccc42)CC(C)CC3)CC1 (configuration not stated),.,.,.,.,.,.
CCOCCCNc1ncnc2c1cnn2-c1ccc(C)c(C)c1,.,/,11.2µM,/,.,.
O=C(NC(=S)NCc1ccccc1)c1ccccc1,.,.,.[0.397 µM],.,11µM,.
O=C(Cc1cccs1)Nc1nc2ccccc2s1,.,.,?,.,?,.
COCCC1CCCCN1Cc1nc(N2CCCCC2)c2cc(OC)c(OC)cc2n1 (configuration not stated),/,/,/,/,/,.
O=C(CSc1ncc(-c2ccccc2)[nH]1)Nc1ccc(Cl)cc1,.,/,22µM,/,.,.
COCc1ccc(CN2CCOc3c(O)cc(-c4cc(C)c5ccc(F)cc5n4)cc3C2)o1,/,/,/,/,/,.
COc1c(C)cccc1C(=O)Nc1cccc2ccc(C)nc12,.,/,22µM,/,.,.
COC(=O)C1CN(Cc2ccc(F)cc2)CCS(=O)(=O)N1Cc1ccc(OC)cc1 (configuration not stated),.,/,/,/,/,/
